# This is part of a sample that, as a whole, favours compounds with a hit. Of some 83,000 tested, about 20% had one in any assay.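 Plates (96-well) were seeded with cells, treated with compound at one concentration, and incubated for 48 hours before percent growth was determined.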 Values without a mark were called inactive. The source made the active and inactive calls.
# System: HCT-116 colon
# Assay: NCI-60 one-dose screen, 48 h (100 = growth as untreated, 0 = no growth, -100 = all killed)
# Details: 10 µM unless noted
# Protocol: Growth inhibition of the HCT-116 human tumor cell line is measured as a screen for anti-cancer activity. Cells are grown in 96 well plates and exposed to the test compound for 48 hours. Compounds are tested at a single concentration, which is 10^-5 M for most compounds. The reported endpoint is percent growth (GI% or GIPRCNT), where numbers from 0 - 100% represent growth inhibition, and numbers from -100% - 0 represent cell death. For example, a value of 40 represents 60% growth inhibition. A value of 0 means no net growth occurred over the course of the experiment. A value of -40 indicates 40% of cells at the beginning of the experiment died by the end of the experiment. A value of -100 means all cells are dead at the end of the experiment.
# NCI-60 Human Tumor Cell Lines Screen was performed using the standard one-dose NCI protocol, which is described in more detail at https://dtp.cancer.gov/discovery_development/nci-60/default.htm.
# Compounds with GIPRCNT values below 10 were considered active. Activity score was based on GIPRCNT using the following formula: […]
# Score is 0 for GIPRCNT values of 100 or above, 50 for GIPRCNT values of 0, and 100 for GIPRCNT values of -100.
row,Structure (SMILES),growth
1,N/C(=N\c1nc2ccccc2[nH]1)NC(=O)Cc1cccc2ccccc12,67.4%
2,CC(C)(C)c1cc(C(=O)Nc2ccc(C(=O)NCCN)cc2)cc(C(C)(C)C)c1,12.8%
3,COc1cc(/C=C/C(=O)/C=C/c2ccc(-n3ccnc3C)cc2)ccc1O,90.6%
4,Ic1ccc2[nH]cc(SSc3c[nH]c4ccc(I)cc34)c2c1,10.1%
5,Cn1cc(-c2noc(-c3cn(C)c4ncc(F)cc34)n2)c2ccccc21,27%
6,C=C(C)[C@@H]1CC[C@]2(C(=O)OC)CC[C@]3(C)[C@H](CC[C@@H]4[C@@]5(C)CC/C(=N\OCCC(=NCCC#N)NOCCC#N)C(C)(C)[C@@H]5CC[C@]43C)[C@@H]12,4.16% [100 µM] (active)
7,O=C(OCc1ccc2c(Cl)cc(Cl)c(O)c2n1)N1CCN(C(=O)c2cc3cc(F)ccc3[nH]2)CC1,5.58% (active)
8,COCCCNc1nc(NC(=O)c2cc(Br)cc(C(F)(F)F)c2)cc(-c2cccnc2)n1,85.6%
9,CCOC(=O)Nc1ccc2c(c1)/C(=N\NC(=S)NC)c1ccccc1-2,87.6%
10,O=C(O)c1cn(C2CC2)c2cc(N3CCN(Cc4cc(Cl)ccc4O)CC3)c(F)cc2c1=O,72.3%
11,CC1(C)CC[C@]2(C(=O)OC(=O)[C@]34CCC(C)(C)C[C@@H]3C3=CC[C@@H]5[C@@]6(C)CCC(=O)C(C)(C)[C@@H]6CC[C@@]5(C)[C@]3(C)CC4)CC[C@]3(C)C(=CC[C@@H]4[C@@]5(C)CCC(=O)C(C)(C)[C@@H]5CC[C@]43C)[C@H]2C1,41% [100 µM]
12,COc1ncc(-c2ccc3nccc(C#CCCCCC(=O)O)c3c2)cc1NS(=O)(=O)c1ccc(F)cc1F,41.1%
13,O=C(COc1cccc(/C=C2\Oc3ccccc3C2=O)c1)c1ccc([N+](=O)[O-])cc1,92.2%
14,CCOC(=O)C(=Cc1ccccc1[N+](=O)[O-])C(=O)OCC,7.82% (active)
15,Cc1cc(C)nc(SCC(=O)Nc2cccc(N=Cc3ccccc3O)c2)n1,97.3%
16,Cc1cc(N2CCCCCC2)nc(N2CCN(CC(=O)Nc3ccc4c(ccn4Cc4ccccc4)c3)CC2)n1,32%
17,COc1ccc(-c2cc(-c3ccc(OC)c(OC)c3)nc(SCCCCCC(=O)NO)n2)cc1,14.6%
18,COc1ccc(-c2cc(-c3ccc(Cl)cc3)nc(SCCCCCCC(=O)NO)n2)cc1,14.9%
19,Nc1ccc2c(c1)Cc1cc(NC(=O)C(F)(F)F)ccc1-2,108%
20,CCOc1cc(NC(=O)c2ccccc2)c(OCC)cc1N,118%

row,Structure (SMILES),growth
1,CCCCC1COc2cccc3c2N1C=C/C3=C\C(=O)n1ccc2ccccc21 (stereo not given),58.3%
2,CC(C)C1=NOC(=O)C1=Cc1cn(-c2ccccc2)nc1-c1ccc(Cl)cc1,50.4%
3,Cc1ccc(NC(=O)N[C@@H](Cc2cc(F)cc(F)c2)C(=O)N[C@@H]2C(=O)N3CCC[C@H]3C(=O)N3CCOC[C@H]3C(=O)N[C@@H](C)C(=O)N3C[C@H](C)C[C@H]3C(=O)O[C@H]2C)cc1,12.5%
4,CC1Cc2c(Cl)ncnc2N(C)c2ccc(Cl)cc21 (stereo not given),7.96% (active)
5,CSc1cccc([N+](=O)[O-])c1,100%
6,O=c1[nH]c(CN2CCN(c3cccc(Cl)c3)CC2)nc2cc(Cl)ccc12,92.4%
7,CC(C)[C@H]1CCC2=C3CC[C@]45OC(=O)[C@@]6(CCC(C)(C)C[C@H]64)CC[C@@]5(C)[C@]3(C)CC[C@@]21C,51.6% [100 µM]
8,C=C(C)[C@@H]1CC[C@]2(C)[C@H](C(=O)C=C3[C@@H]4C[C@](C)(C(=O)N5CCN(C)CC5)CC[C@]4(C)CC[C@]32C)[C@@]1(C)CCC#N,-70.7% [100 µM] (active)
9,CC1(C)CC[C@]23CC[C@]4(C)[C@H](CC[C@@H]5[C@@]6(C)C/C(=C/c7ccncc7)C(=O)C(C)(C)[C@@H]6CC[C@]54C)[C@H]2[C@H]1OC3=O,47.9% [100 µM]
10,O=[N+]([O-])c1cccc(/C=C/c2ccc3ccccc3n2)c1,82.4%
11,CCN(CC)CCS(=O)(=O)CCNc1ccnc2cc(Cl)ccc12,6.59% (active)
12,CCOC(=O)c1ccc2nc(-c3c(C)nn(-c4ccccc4)c3N3CCOCC3)[nH]c2c1,93.2%
13,COc1ccc(-c2nc3ccccn3c2/C=C/C(=O)c2cc(OC)c(OC)c(OC)c2)cc1OC,10.3%
14,CC(C)=CCC[C@](C)(O)[C@H]1CC[C@]2(C)[C@@H]1CC[C@@H]1[C@@]3(C)CC[C@H](OC(=O)CCC(=O)O)C(C)(C)[C@@H]3CC[C@]12C,9.66% [100 µM] (active)
15,Cc1ccc(S(=O)(=O)n2cc(C(=O)C(=O)N3CCCCC3)c3ccccc32)cc1,65.6%
16,COc1cc(C)cc2oc3oc(=O)c(-c4nc5ccccc5s4)cc3c(=O)c12,93.4%
17,COc1c(C(C)=O)c(OCCCCOc2c(C(C)=O)c(OC)c3ccoc3c2OC)c(OC)c2occc12,78%
18,COc1ccc(-c2cc(-c3ccccc3)nc(SCCCCCC(=O)NO)n2)cc1,21.6%
19,O=C(Nc1cccc(C2=NCCN2)c1)c1cccc(C(=O)Nc2cccc(C3=NCCN3)c2)c1,99.7%
20,COc1ccc2c(c1)C(C)Cc1c(Cl)nc(C)nc1N2C (stereo not given),12.2%
